# Assay outcomes deposited in PubChem BioAssay by National Center for Advancing Translational Sciences (NCATS).
# TRb-SRC2 inh – qHTS for Inhibitors of the Interaction of Thyroid Hormone Receptor and Steroid Receptor Coregulator 2; TRbeta-SRC2 peptide binding, fluorescence polarization; receptor liganded with 1 µM T3; Thyroid hormone receptor beta (Homo sapiens), P10828; hit rate 0.065% among 280,000; Potency, µM (top dose mostly 106 µM), without a hit: at the top dose activity change, negative = inhibition, most hits filed as inhibitors;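 also: potency is read from the fitted curve at half-maximal effect; plate controls were bound peptide for no effect and peptide without receptor for full effect; nearly all actives have a fitted effect of over 50% in size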
#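 Read-out is fluorescence polarization (555 nm excitation, 632 nm emission) of a Texas Red SRC2 coactivator peptide; loss of signal reflects blocked binding to human TRb ligand-binding domain in the presence of 1 uM T3.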
# Coupling enz – qHTS Assay for Inhibitors of Fructose-1,6-bisphosphate Aldolase from Giardia Lamblia: Coupling assay counterscreen | coupling enzyme system counterscreen, AmpLite Red fluorescence | activity change, negative = inhibition, % at 58.2 µM, hits read low | hit rate 0.67% among 290,000; in the data active = activity change below about -30%; also: % is scaled to controls: 0 for no effect and ±100 for the full control effect
#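 Activity here indicates interference with the coupling reaction, not aldolase inhibition. Compounds at 57.5 uM final met coupling enzymes for 10 min at RT; substrate and AmpLite Red detection followed, with a 525/598 nm fluorescence read after 20 min.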
# HTT cytoprotect – qHTS Multiplex Assay to Identify Dual Action Probes in a Cell Model of Huntington: Cytoprotection (ATP); PC12 HTT-Q103 induced, cytoprotection, ATP luminescence, 40 h; Potency, µM (titrated, usually from 56.4 µM), without a hit: cytoprotection (ATP increase), hits mostly activators; hit rate 0.14% among 230,000; also: potency is read from the fitted curve at half-maximal effect; % of control where 0% means no effect; nearly all actives have a fitted effect of over 45% in size
#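 PC12 cells with ecdysone-inducible HTT exon 1 Q103-GFP, induced with 100 nM tebufenozide and co-treated with library compounds in a dose series (1536-well, 1500 cells/well). Cytoprotection read as ATP content by ATPlite luminescence.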
# KDM4E inh – qHTS Assay for Inhibitors of Human Jumonji Domain Containing 2E (JMJD2E). JMJD2E catalytic domain, FDH-coupled NADH fluorescence (FDH is formaldehyde dehydrogenase). Potency, µM (top dose mostly 57.1 µM), without a hit: at the top dose activity change, negative = inhibition, usual class: inhibitors. hit rate 1.6% among 230,000. Lysine-specific demethylase 4E (Homo sapiens), B2RXH2. AID 2147, 2009; active = well fitted inhibition curve with a large enough effect, not every such curve was filed as active; inconclusive = small, poorly fitted or top-dose-only effect, or another doubt; inactive = no such curve, though single readings can be large or run the other way;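 also: potency is read from the fitted curve at half-maximal effect; 0% = wells with enzyme and -100% = buffer wells without enzyme; nearly all actives have a fitted effect of over 50% in size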
# Target sequence (B2RXH2 1-337 limits assumed): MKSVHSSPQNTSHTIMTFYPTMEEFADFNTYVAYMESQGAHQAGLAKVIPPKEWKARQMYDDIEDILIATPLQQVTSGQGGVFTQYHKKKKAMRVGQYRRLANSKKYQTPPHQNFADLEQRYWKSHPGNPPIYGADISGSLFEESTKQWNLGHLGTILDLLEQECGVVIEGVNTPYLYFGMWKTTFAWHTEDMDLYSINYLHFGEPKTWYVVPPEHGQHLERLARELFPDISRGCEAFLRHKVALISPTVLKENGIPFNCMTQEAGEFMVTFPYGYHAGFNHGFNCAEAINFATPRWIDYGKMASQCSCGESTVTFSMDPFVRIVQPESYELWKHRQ
# TR SRC2 fluor cs – Total Fluorescence Counterscreen for Inhibitors of the Interaction of Thyroid Hormone Receptor and Steroid Receptor Coregulator 2; hit rate 0.29% among 280,000; TRb/SRC2 Texas Red total fluorescence interference; Potency, µM (top dose mostly 106 µM), for the others: at the highest dose fluorescence change, negative = quenching; active = well fitted curve in either direction with a large enough effect; inconclusive = small, poorly fitted or top-dose-only effect; also: potency is read from the fitted curve at half-maximal effect; % is scaled to controls: 0 for no effect and ±100 for the full control effect
#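 Human TRb ligand-binding domain at 0.6 uM with 20 nM Texas Red SRC2 peptide in Tris buffer containing 1 uM T3 and 5% DMSO, incubated with compound 5 h at ambient temperature. Total fluorescence (555/632 nm) calculated as parallel + 2 × perpendicular.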
# HTT aggregate – qHTS Multiplex Assay to Identify Dual Action Probes in a Cell Model of Huntington: Aggregate Formation (GFP); PC12 HttQ103-GFP aggregates, Acumen cytometry, 40 h; Potency, µM (doses to about 46.1 µM), for inactives: at the top dose activity change, negative = inhibition, actives largely listed as inhibitors; hit rate 1.1% among 220,000; also: potency is read from the fitted curve at half-maximal effect; % is scaled to controls: 0 for no effect and ±100 for the full control effect; nearly all actives have a fitted effect of over 60% in size
#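 Aggregate formation scored by laser-scanning cytometer (488 excitation, 500–530 emission) in lysed PC12 cells expressing Q103-GFP after 100 nM tebufenozide induction; library tested in dose series, with ATPLite reagent added in the multiplex.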
# * marks the source's active call; other numbers are inactive results; ? = inconclusive; / = no result given; ! = not active in a repeat; [ ] = dose if it differs, or a comment. Hits are enriched below; roughly 2% of the tested compounds scored in any of these assays. Unless noted, calls follow the shape of the dose curve; as a rule, active = well fitted curve in the direction sought with a large enough effect; inconclusive = small, poorly fitted or top-dose-only effect, or another doubt; inactive = no such curve, though single readings can be large; an effect the other way counts as inactive or inconclusive.
SMILES,TRb-SRC2 inh,Coupling enz,HTT cytoprotect,KDM4E inh,TR SRC2 fluor cs,HTT aggregate
NCCCCCCN,-4%,/,-1%,/,1%,/
CC(=O)c1c(C)oc2c1C(=O)c1ccccc1C2=O,-2%,-41*,-53%[10 µM],6%,1%,7.1µM*
COc1ccc(N2CCN(Cc3cc(OC)c(O)c([N+](=O)[O-])c3)CC2)cc1,-1%,0,/,22µM*,-6%,22%
O=C(CNC(=O)c1ccccc1)N/N=C/c1cc(Br)ccc1O,2%,5,/,28µM*,-2%,3.2µM*
O=C(COCc1cc(-c2ccc(F)cc2)on1)Nc1cccc(Cl)c1Cl,1%,/,/,/,1%,/
CCCCCSc1nc2sc3c(c2c(=O)n1-c1ccc(OC)cc1)CCN(C(C)=O)C3,?,/,/,/,22µM*[quencher],/
Cc1cc(/C=C2/NC(=O)NC2=O)c(C)n1-c1ccccn1,2%,-1,5%[0.074 µM],25µM*,1%,1%
Cc1ccc(NC(=S)NCCSc2ccc(Cl)cc2)c(C)c1,-8%,-6,1.8µM*,-5%,-2%,6%
COc1cc(OC)cc(-c2nnc3n2N=C(c2ccc(OC)cc2OC)CS3)c1,4%,-2,/,/,-4%,/
Cc1ccc(NC(=O)CN2C(=O)N/C(=C/c3ccc(C)o3)C2=O)cc1,-12%,-3,-17%,?,2%,23%
CCc1ccc(NC(=O)CC2C(=O)N(c3ccc(F)cc3)C(=O)N2Cc2ccc(F)cc2)cc1 (centres undefined),0%,/,/,/,1%,/
CCOc1ccc2[nH]c(=O)c(C(c3nnnn3Cc3ccco3)N3CCN(C)CC3)cc2c1 (centres undefined),?,-67*,-71%[10 µM],?,-8%,?
N#Cc1ccc(-c2nc3ccc(Br)cc3c(=O)n2O)cc1,/,-3,/,/,/,/
Cc1cc(/C=N/NC(=O)c2cccc(N(C)C)c2)c(C)n1-c1cc(C(=O)O)cc(C(=O)O)c1,2%,0,-34%,25µM*,-2%,-9%
COc1ccc(CC2=C(O)c3ccccc3C(=O)C2=O)cc1,/,-2,/,/,/,/
Cc1ccc(Cl)cc1NC(=O)N1CCC2(CC1)Oc1ccccc1C(=O)N2Cc1ccccc1F,-5%,/,/,/,35µM*[quencher],/
Cc1cc2nnc(SCC(=O)OC(C)C)n2c2ccccc12,-7%,4,-95%[10 µM],?,-6%,4µM*
CCn1c(C)cc(/C=C2/NC(=O)N(c3ccccc3)C2=O)c1C,7%,0,-34%,25µM*,-1%,?
COC(=O)c1[nH]c2ccc(C)cc2c1NC(=O)CN1CCN(c2ccc(F)cc2)CC1,-11%,-5,1.6µM*,?,-1%,-27%
CC(=O)c1sc(N/N=C\c2ccccc2O)nc1C,-4%,1,16%[10 µM],28µM*,-6%,9%[9.22 µM]
O=c1n(CCO)c(=O)n(CCO)c(=O)n1CCO,0%[201 µM],/,/,/,-4%[201 µM],/
CCC(C)(C)C1CCc2[nH]nc(C(=O)NN)c2C1 (centres undefined),-5%,1,3%[10 µM],7%,0%,2%[9.22 µM]
COc1cccc2c1C(=O)c1c(O)c3c(c(O)c1C2=O)C[C@@](O)(C(=O)CO)C[C@@H]3O[C@H]1C[C@H](N)[C@H](O)[C@H](C)O1,22µM*!,-40*,-88%,?,100µM*[fluorescent],/
CCN1CCN(C(=O)C(C)Nc2cc(Cl)c(OC)cc2OC)CC1 (centres undefined),-3%,-43*,-45%,?,6%,9%
CCOC(=O)/C=C/C(=O)OCC(=O)Nc1ccc(Cl)cn1,-12%,-2,-21%,11%,4%,13%
SMILES,TRb-SRC2 inh,Coupling enz,HTT cytoprotect,KDM4E inh,TR SRC2 fluor cs,HTT aggregate
COc1ccc(O)c(/C=N/n2c(-c3ccco3)csc2=Nc2cccnc2)c1,-8%,-5,34%[10 µM],-12%,0%,-12%
Cc1nnc(SCC(=O)Nc2nsc(-c3ccccc3)n2)s1,4%,-6,-3%[0.074 µM],-8%,1%,13µM*
COc1ccc(Cl)cc1C(=O)NCc1nnnn1-c1ccccc1,3%,/,/,/,0%,/
Cc1ccc2[nH]c3c(c2c1)CN(C(=O)CN1CC(C)OC(C)C1)CC3 (centres undefined),0%,-33*,2%,-7%,-1%,-15%
Cc1nn(-c2ccccc2)c(Cl)c1/C=N/NC(=O)c1ccccc1NS(=O)(=O)c1cccs1,-7%,11,14%[10 µM],?,-1%,-6%
c1ccc2[nH]c(CCCc3nc4ccccc4[nH]3)nc2c1,/,-2,/,/,/,/
Cn1c(NNC(=O)c2cccc3ccccc23)cc(=O)n(C)c1=O,-1%,-13,11%[10 µM],2%,-4%,10%[9.22 µM]
CC(=O)Nc1ccc(NC(=O)CN(c2ccc(C34CC5CC(CC(C5)C3)C4)cc2)S(C)(=O)=O)cc1,-4%,-2,-20%,7%,-1%,4%
CCN(c1ccc(C)cc1C)S(=O)(=O)c1nnc(NC(=O)c2ccc(F)cc2)s1,-2%,/,/,/,-6%,/
COc1cc(C(=S)N2CCCCC2)ccc1O,-7%,-37*,9%[10 µM],2%,-7%,-7%
COc1cccc(/C=N/NC(=O)c2ccc3nc[nH]c3c2)c1O,-3%,1,8%[10 µM],10µM*,-9%,-8%[9.22 µM]
CCNC(=O)/C=C1\NC(C)(C)Cc2c1ccc1ccccc21,2%,0,-10%,-8%,-10%,-26%
O=c1c2nc(Br)n([C@@H]3O[C@@H]4CO[P@@](O)(=S)O[C@H]4[C@H]3O)c2nc2[nH]c(-c3ccccc3)cn12,-10%,-6,/,/,-3%,/
O=C(NC1=C(NC2CCS(=O)(=O)C2)C(=O)c2ccccc2C1=O)c1ccccc1 (centres undefined),11%,-62*,11%,6%,0%,-9%
Clc1cccc(CSc2nncn3c2cc2sccc23)c1,1%,/,/,/,-1%,/
CN(C)Cc1cc(C(C)(C)C)cc(CN(C)C)c1O,/,/,-7%[10 µM],/,/,/
CCOc1ccc(Cl)cc1/C=N/NC(=O)CNC(=O)c1ccccc1,-2%,-38*,11%[10 µM],?,-2%,13%
COc1cc(CN(C(=S)NCC(=O)N2CCCC2)C2CCCC2)cc(OC)c1OC,-5%,2,-7%[10 µM],8%,3%,-5%
COc1ccc(-c2csc(NC(=O)c3ccccc3NS(=O)(=O)c3ccc(F)c(F)c3)n2)cc1,11%,-1,-66%[10 µM],?,-19%,2.5µM*
Nc1c(N=Nc2ccc(-c3ccc(N=Nc4cc(S(=O)(=O)O)c5ccccc5c4N)cc3)cc2)cc(S(=O)(=O)O)c2ccccc12,?,-12,11%,/,?,-22%
Cc1cc2ccccc2n1CCNC(=O)C(C)C,3%,-2,-9%,-19%,-2%,?
